Measurements reported in PubChem BioAssay (Tox21).
Results filed as inconclusive are left out. Where a call stands in place of a potency, no number is given. A structure can be active in one record and inactive in another. Activity calls are given as the source filed them. Unless noted, calls follow the shape of the dose curve; as a rule, active = well fitted curve in the direction sought with a large enough effect in the repeat runs; inconclusive = weak or mixed curves; inactive = no such curve, though single readings can be large; an effect the other way counts as inactive or inconclusive.

Assays:
[1] = qHTS RealTime-Glo MT Cell Viability Assay in HEK293 cells - 0 hour (AID 1224880); also: top concentration of the series differs between compounds; nearly all actives have a fitted effect of over 45% in size
Method in brief: (§1)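 Nonlytic bioluminescent viability monitoring. HEK293 at 600 cells/well with reagent; 5 h settle; compound transfer by pintool; plates held at 37 C and read at set time points.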

[2] = A CellTox Green Cytotoxicity Assay to monitor cytotoxicity in HEK293 cells - 32 hour (AID 1224881); also: nearly all actives have a fitted effect of over 40% in size
Method in brief: (§2)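 Cytotoxicity was tracked continuously in HEK293 cells by a DNA-binding dye excluded from viable cells. Compounds were transferred in DMSO 5 h after seeding; fluorescence was recorded at intervals up to 40 h.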

[3] = A CellTox Green Cytotoxicity Assay to monitor cytotoxicity in HepG2 cells - 0 hour (AID 1224882); also: nearly all actives have a fitted effect of over 35% in size
Method in brief: (§3)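 Real-time, homogeneous cytotoxicity readout: dead-cell DNA staining by CellTox Green in HepG2 monolayers, fluorescence measured at timed intervals up to 40 h of continuous compound exposure.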

[4] = A CellTox Green Cytotoxicity Assay to monitor cytotoxicity in HepG2 cells - 32 hour (AID 1224883); also: nearly all actives have a fitted effect of over 50% in size
Method in brief: as §3

[5] = A CellTox Green Cytotoxicity Assay to monitor cytotoxicity in HEK293 cells - 8 hour (AID 1224884); also: nearly all actives have a fitted effect of over 35% in size
Method in brief: as §2

[6] = qHTS RealTime-Glo MT Cell Viability Assay in HepG2 cells - 16 hour (AID 1224885); also: nearly all actives have a fitted effect of over 50% in size
Method in brief: (§4)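 HepG2 cells were seeded at 600 cells/well together with NanoLuc luciferase and a cell-permeant prosubstrate, preincubated 5 h at 37 C/5% CO2, then pin-dosed with compounds in DMSO. Nonlytic luminescence from viable cells was read at each time point.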

[7] = qHTS RealTime-Glo MT Cell Viability Assay in HEK293 cells - 8 hour (AID 1224887); also: nearly all actives have a fitted effect of over 50% in size; also: potency is read from the fitted curve at half-maximal effect
Method in brief: as §1

[8] = A CellTox Green Cytotoxicity Assay to monitor cytotoxicity in HEK293 cells - 16 hour (AID 1224888); also: nearly all actives have a fitted effect of over 35% in size
Method in brief: as §2

[9] = qHTS RealTime-Glo MT Cell Viability Assay in HepG2 cells - 0 hour (AID 1224889); also: nearly all actives have a fitted effect of over 50% in size
Method in brief: as §4

[10] = qHTS assay to identify small molecule antagonists of the estrogen receptor alpha (ER-alpha) signaling pathway using the BG1 cell line in the presence of 0.1 nM 17-beta-estradiol - cell viability counter screen (AID 1259241); also: nearly all actives have a fitted effect of over 40% in size
Method in brief: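 Following 5 days in phenol red-free medium with charcoal-stripped serum, VM7Luc4E2 cells received test compounds alongside 0.1 nM 17beta-estradiol (final) at 37C for 22 hr. Live cells were then quantified via protease-substrate fluorescence.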

[11] = qHTS assay to identify small molecule antagonists of the androgen receptor (AR) signaling pathway using the MDA cell line in the presence of 0.5 nM R1881 - cell viability counter screen (AID 1259242); also: nearly all actives have a fitted effect of over 45% in size
Method in brief: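 Cytotoxicity toward MDA-kb2 cells is measured by CellTiter-Fluor live-cell protease fluorescence after 16 hr compound exposure at 37C in the presence of 0.5 nM R1881 stimulator.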

[12] = target: Androgen receptor (Homo sapiens) (UniProt P10275); test: qHTS assay to identify small molecule antagonists of the androgen receptor (AR) signaling pathway using the MDA cell line in the presence of 0.5 nM R1881 (AID 1259243); also: nearly all actives have a fitted effect of over 50% in size
Method in brief: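 Steps: seed MDA-kb2 cells, incubate 5 hr at 37C; pin-transfer compounds in DMSO; add R1881 to 0.5 nM final; incubate 16 hr; add ONE-Glo, wait 30 min at room temperature; read luminescence.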

[13] = target: Estrogen receptor (Homo sapiens) (UniProt P03372); test: qHTS assay to identify small molecule antagonists of the estrogen receptor alpha (ER-alpha) signaling pathway using the BG1 cell line in the presence of 0.1 nM 17-beta-estradiol (AID 1259244); also: nearly all actives have a fitted effect of over 50% in size; also: potency is read from the fitted curve at half-maximal effect
Method in brief: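 After 5 days in hormone-depleted medium (charcoal-stripped serum, no phenol red), VM7Luc4E2 cells were seeded, incubated 24 h, then co-treated with compound and 0.1 nM (final) estradiol for 22 h before luminescence detection.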

[14] = qHTS assay to identify small molecule HDAC inhibitors (AID 1259364); also: top concentration of the series differs between compounds; nearly all actives have a fitted effect of over 45% in size
Method in brief: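 Homogeneous cell-based luminescent assay of endogenous class I/II HDAC activity; HCT-116 cells, 2 h compound exposure, 30 min HDAC-Glo development at RT.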

[15] = qHTS assay to identify small molecule HDAC inhibitors - cell viability counter screen (AID 1259365)
Method in brief: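 HCT-116 wild-type, overnight attachment; 2hr drug exposure, 37C; CellTiter-Glo luminescent ATP readout after 30min RT.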

[16] = qHTS assay to identify small molecule antagonists of the sonic hedgehog signaling (Shh) pathway - cell viability counter screen (AID 1259367); also: nearly all actives have a fitted effect of over 55% in size; also: potency is read from the fitted curve at half-maximal effect
Method in brief: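 NIH/3T3-derived Gli1-Luc reporter cells (2,000 per well) rested 4 hr at 37 C, then received DMSO compounds plus conditioned medium. After 23 hr of treatment, CellTiter-Fluor was added for 1 hr at 37C and fluorescence read.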

[17] = qHTS assay to identify small molecule agonists of the sonic hedgehog signaling (Shh) pathway - cell viability counter screen (AID 1259366); also: nearly all actives have a fitted effect of over 50% in size; also: potency is read from the fitted curve at half-maximal effect
Method in brief: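 Compounds in DMSO were pin-transferred onto 3T3 Gli1-Luc cells that had settled 4hr; plates then stood 24hr at 37C and 5% CO2. One hour before the end, CellTiter-Fluor was added and fluorescence recorded.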

[18] = qHTS RealTime-Glo MT Cell Viability Assay in HEK293 cells - 24 hour (AID 1224886); also: nearly all actives have a fitted effect of over 50% in size; also: potency is read from the fitted curve at half-maximal effect
Method in brief: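 HEK293 cells were seeded at 600 cells/well together with NanoLuc luciferase and cell-permeant prosubstrate, preincubated 5 h at 37 C/5% CO2, then given compound in DMSO by pintool. Luminescence from viable-cell prosubstrate reduction was read repeatedly over 40 h.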

[19] = qHTS assay to identify small molecule phospholipidosis (PLD) inducers (AID 1259344; active = well fitted curve in the direction sought with a large enough effect; an effect the other way counts as inactive or inconclusive)
Method in brief: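 HepG2 cells on collagen I, attached 4 h at 37 C, were co-treated with compound and LipidTOX Red dye for 24 h at 37 C, then fixed with paraformaldehyde plus Hoechst 33342 and imaged by high-content microscopy for phospholipid accumulation.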

[20] = A CellTox Green Cytotoxicity Assay to monitor cytotoxicity in HepG2 cells - 8 hour (AID 1224890); also: nearly all actives have a fitted effect of over 45% in size
Method in brief: as §3

Sequence of Androgen receptor (Homo sapiens) (P10275 whole entry, looked up): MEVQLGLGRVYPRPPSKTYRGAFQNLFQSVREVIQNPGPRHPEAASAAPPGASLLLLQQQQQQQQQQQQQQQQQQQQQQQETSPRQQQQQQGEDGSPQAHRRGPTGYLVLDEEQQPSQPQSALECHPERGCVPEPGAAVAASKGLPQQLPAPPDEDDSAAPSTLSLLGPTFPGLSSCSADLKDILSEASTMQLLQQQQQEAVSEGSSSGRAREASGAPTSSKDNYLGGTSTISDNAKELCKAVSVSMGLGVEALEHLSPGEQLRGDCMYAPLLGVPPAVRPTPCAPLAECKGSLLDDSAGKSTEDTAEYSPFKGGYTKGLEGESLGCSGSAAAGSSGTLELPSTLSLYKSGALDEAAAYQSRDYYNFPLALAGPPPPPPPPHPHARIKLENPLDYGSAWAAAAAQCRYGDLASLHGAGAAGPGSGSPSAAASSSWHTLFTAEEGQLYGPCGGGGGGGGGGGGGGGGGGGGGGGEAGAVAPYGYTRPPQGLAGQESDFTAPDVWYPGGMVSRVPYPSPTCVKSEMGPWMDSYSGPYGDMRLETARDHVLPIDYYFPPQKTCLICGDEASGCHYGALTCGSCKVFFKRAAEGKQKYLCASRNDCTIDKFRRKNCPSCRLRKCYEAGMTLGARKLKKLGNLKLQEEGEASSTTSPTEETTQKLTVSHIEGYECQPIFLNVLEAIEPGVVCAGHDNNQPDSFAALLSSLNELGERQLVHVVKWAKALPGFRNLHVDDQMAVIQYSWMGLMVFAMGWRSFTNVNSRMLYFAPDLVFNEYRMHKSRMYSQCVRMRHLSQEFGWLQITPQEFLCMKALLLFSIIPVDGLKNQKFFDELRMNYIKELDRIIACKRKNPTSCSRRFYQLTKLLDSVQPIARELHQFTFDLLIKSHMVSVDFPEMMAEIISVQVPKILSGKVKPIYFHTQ
Sequence of Estrogen receptor (Homo sapiens) (P03372 whole entry, looked up): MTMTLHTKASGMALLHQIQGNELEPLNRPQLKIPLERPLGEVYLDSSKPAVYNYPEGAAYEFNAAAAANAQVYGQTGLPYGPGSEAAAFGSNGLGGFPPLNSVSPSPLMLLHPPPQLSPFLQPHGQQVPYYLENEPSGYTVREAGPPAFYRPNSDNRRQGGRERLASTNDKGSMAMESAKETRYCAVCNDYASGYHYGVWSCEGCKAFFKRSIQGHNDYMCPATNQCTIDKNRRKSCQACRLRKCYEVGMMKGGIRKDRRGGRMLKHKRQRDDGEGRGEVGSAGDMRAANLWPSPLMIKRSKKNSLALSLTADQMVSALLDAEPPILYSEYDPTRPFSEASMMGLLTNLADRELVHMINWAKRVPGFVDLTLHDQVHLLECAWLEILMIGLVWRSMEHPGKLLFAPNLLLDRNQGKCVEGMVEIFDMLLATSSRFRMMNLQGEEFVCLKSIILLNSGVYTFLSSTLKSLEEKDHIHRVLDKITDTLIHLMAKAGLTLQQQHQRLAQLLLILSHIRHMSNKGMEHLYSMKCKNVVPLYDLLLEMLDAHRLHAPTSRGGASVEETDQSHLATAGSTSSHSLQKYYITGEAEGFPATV

Row | Compound | outcome [1] | Potency [2] | outcome [3] | Potency [4] | outcome [5] | Potency [6] | Potency [7] | Potency [8] | Potency [9] | Potency [10] | Potency [11] | Potency [12] | Potency [13] | Potency [14] | outcome [15] | Potency [16] | Potency [17] | Potency [18] | outcome [19] | outcome [20]
1 | COc1ccc(C)cc1N | inactive | inactive | inactive | inactive | inactive | inactive | inactive | inactive | inactive | inactive | inactive | inactive | inactive | inactive | inactive | inactive |  |  |  | 
2 | O=[N+]([O-])c1ccc2nc[nH]c2c1 | inactive | inactive | inactive | inactive | inactive | inactive | inactive | inactive |  | inactive | inactive |  | inactive | inactive | inactive | inactive | inactive |  |  | 
3 | O=C1C(c2[nH]c3ccccc3c2O)=Nc2ccccc21 | inactive | inactive | inactive | inactive | inactive | inactive | inactive | inactive |  | inactive | inactive |  |  | inactive | inactive | inactive | inactive | inactive | inactive | 
4 | C=C(C)[C@H]1CC=C(C)C(=O)C1 | inactive | inactive | inactive | inactive | inactive | inactive | inactive | inactive | inactive | inactive | inactive |  |  | inactive | inactive | inactive |  |  |  | inactive
5 | Cc1ccc(C(C)C)c(O)c1 | inactive | inactive | inactive | inactive | inactive | inactive | inactive | inactive | inactive | inactive | inactive |  | inactive | inactive | inactive | inactive | inactive |  | inactive | inactive
6 | CCOCC(=O)O |  | inactive | inactive | inactive | inactive | inactive | inactive | inactive | inactive | inactive | inactive |  | inactive | inactive | inactive | inactive |  | inactive |  | inactive
7 | CC(C)OC(=O)COc1ccc(Cl)cc1Cl |  | inactive | inactive | inactive | inactive | inactive | inactive | inactive | inactive | inactive | inactive |  | inactive | inactive | inactive | inactive |  | inactive |  | 
8 | COc1ccc([N+](=O)[O-])cc1N |  | inactive | inactive | inactive | inactive | inactive | inactive | inactive |  | inactive | inactive |  | inactive | inactive | inactive | inactive |  | inactive |  | 
9 | O=C(O)CCCCCCCCC(=O)O |  | inactive | inactive | inactive | inactive | inactive | inactive | inactive |  | inactive | inactive |  |  | inactive | inactive | inactive | inactive | inactive |  | inactive
10 | O=c1[nH]cnc2[nH]ncc12 |  | inactive | inactive | inactive | inactive | inactive | inactive | inactive |  | inactive | inactive |  | inactive | inactive | inactive | inactive |  |  | inactive | inactive
11 | CC(C)c1cccc(C(C)C)c1 |  | inactive | inactive | inactive | inactive | inactive | inactive | inactive |  | inactive | inactive |  | inactive | inactive | inactive | inactive | inactive |  |  | inactive
12 | O=S(=O)(O)c1ccccc1 |  | inactive | inactive | inactive | inactive | inactive | inactive | inactive | inactive | inactive | inactive |  |  | inactive | inactive | inactive | inactive |  |  | 
13 | CC(CCO)CC(C)(C)C (configuration not stated) |  | inactive | inactive | inactive | inactive | inactive | inactive | inactive |  | inactive | inactive | inactive | inactive | inactive | inactive | inactive | inactive | inactive |  | 
14 | C=CCc1ccc(OC)c(OC)c1 |  | inactive | inactive | inactive | inactive | inactive | inactive | inactive | inactive | inactive | inactive |  |  | inactive | inactive | inactive | inactive | inactive |  | inactive
15 | CN(C)c1ccc(O)c2c1C[C@H]1C[C@H]3[C@H](N(C)C)C(=O)C(C(N)=O)=C(O)[C@@]3(O)C(=O)C1=C2O |  | inactive | inactive | inactive | inactive | inactive | inactive | inactive | inactive | inactive | inactive |  | inactive | inactive | inactive | inactive | inactive | inactive | inactive | 
16 | O=C(O)/C=C/C(=O)O |  | inactive | inactive | inactive | inactive | inactive | inactive | inactive |  |  |  |  |  | inactive | inactive | inactive |  | inactive |  | inactive
17 | O=C(OCC1CCC2OC2C1)C1CCC2OC2C1 (configuration not stated) |  | inactive | inactive | inactive | inactive | inactive | inactive | inactive | inactive | inactive | inactive |  | inactive | inactive | inactive |  |  | inactive |  | 
18 | CCNc1cccc(C)c1 |  | inactive | inactive | inactive | inactive | inactive | inactive | inactive |  | inactive | inactive |  | inactive | inactive | inactive | inactive | inactive |  |  | 
19 | N#Cc1ccccc1 |  | inactive | inactive | inactive | inactive | inactive | inactive | inactive |  | inactive | inactive |  |  | inactive | inactive | inactive | inactive | inactive |  | 
20 | C=C(C)C(=O)OCC(C)C |  | inactive | inactive | inactive | inactive | inactive | inactive | inactive | inactive | inactive | inactive |  | inactive | inactive | inactive | 7.8 µM (active) and inactive | 27.7 µM (active) and inactive |  |  | inactive
21 | O=C(O)c1ccc(S(=O)(=O)N(Cl)Cl)cc1 |  | inactive | inactive | inactive | inactive | inactive | 49.3 µM (active) and inactive | inactive | inactive | inactive | inactive |  | 38.8 µM (active) and inactive | inactive | inactive | inactive | inactive | 49.3 µM (active) and inactive | inactive | inactive
22 | CCCCCC(=O)O |  | inactive | inactive | inactive | inactive | inactive | inactive | inactive | inactive | inactive | inactive | inactive | inactive | inactive | inactive | inactive |  |  |  | inactive
